Measured values published in PubChem BioAssay.
Active and inactive are the calls of the source. Cut-off read from the data, not from the text of the source, unless noted: active = response above about 15%; inactive = the rest.

Columns and labels:
[1] = reduced mouse 2C T cell binding to pMHC/ICAM-1 vesicles – MLPCN validation set, flow cytometry, LFA-1/ICAM-1 modulator project, pilot screen (AID 2523;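 active = response below a set limit, under 55% cells CD8-positive and vesicle-bound, and CD8 cells' 90th-percentile brightness under 279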;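 for vesicle binding response: mean PE anti-B7-1 fluorescence of CD8+ cells relative to row control; 100% = QL9-loaded vesicles with DMSO vehicle in the same plate row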); settings: 2C mouse CD8+ T cells, at 7 µM, stronger effect = lower value; double positive events: measured here: CD8+/vesicle+ event percentage
[2] = molecular target: Integrin beta-1 (Homo sapiens) + Integrin alpha-4 (Homo sapiens) (UniProt P13612+P05556); assay: alpha4beta1 integrin LIBS antibody binding reduction – U937 cells, HUTS-21 mAb, flow cytometry, validation set, VLA-4 allosteric modulator project, pilot screen (AID 2674;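 active = inhibition above 50%, about 3 SD of the validation set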;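 note: antibody binding induced by the VLA-4 ligand LDV present at three times its Kd; 0% = LDV ligand with antibody and no compound and 100% = antibody without LDV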); settings: HUTS-21 LIBS mAb binding, at 6.7 µM, stronger effect = higher value, binding induced by LDV ligand
Chain of Integrin beta-1 (Homo sapiens) + Integrin alpha-4 (Homo sapiens) (P05556 whole entry, looked up): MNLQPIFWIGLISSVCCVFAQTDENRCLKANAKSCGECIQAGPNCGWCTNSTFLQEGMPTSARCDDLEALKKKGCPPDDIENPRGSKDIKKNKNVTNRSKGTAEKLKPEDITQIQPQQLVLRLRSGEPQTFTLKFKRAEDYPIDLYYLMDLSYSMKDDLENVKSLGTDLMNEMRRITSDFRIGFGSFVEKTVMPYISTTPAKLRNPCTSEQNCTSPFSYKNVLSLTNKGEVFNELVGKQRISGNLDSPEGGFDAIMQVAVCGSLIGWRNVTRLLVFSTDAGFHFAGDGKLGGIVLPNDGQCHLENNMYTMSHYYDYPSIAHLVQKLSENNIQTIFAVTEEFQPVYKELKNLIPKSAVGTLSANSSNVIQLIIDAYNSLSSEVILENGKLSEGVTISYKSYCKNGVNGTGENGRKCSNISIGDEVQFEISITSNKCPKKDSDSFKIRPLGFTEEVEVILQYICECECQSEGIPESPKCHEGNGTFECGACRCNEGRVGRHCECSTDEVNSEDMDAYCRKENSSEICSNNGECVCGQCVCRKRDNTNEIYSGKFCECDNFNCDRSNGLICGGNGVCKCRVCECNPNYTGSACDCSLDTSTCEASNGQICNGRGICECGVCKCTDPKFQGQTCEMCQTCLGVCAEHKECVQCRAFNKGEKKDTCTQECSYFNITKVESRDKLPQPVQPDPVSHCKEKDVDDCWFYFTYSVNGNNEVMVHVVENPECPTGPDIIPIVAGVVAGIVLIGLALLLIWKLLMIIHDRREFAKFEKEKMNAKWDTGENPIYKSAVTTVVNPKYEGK
Chain of Integrin beta-1 (Homo sapiens) + Integrin alpha-4 (Homo sapiens) (P13612 whole entry, looked up): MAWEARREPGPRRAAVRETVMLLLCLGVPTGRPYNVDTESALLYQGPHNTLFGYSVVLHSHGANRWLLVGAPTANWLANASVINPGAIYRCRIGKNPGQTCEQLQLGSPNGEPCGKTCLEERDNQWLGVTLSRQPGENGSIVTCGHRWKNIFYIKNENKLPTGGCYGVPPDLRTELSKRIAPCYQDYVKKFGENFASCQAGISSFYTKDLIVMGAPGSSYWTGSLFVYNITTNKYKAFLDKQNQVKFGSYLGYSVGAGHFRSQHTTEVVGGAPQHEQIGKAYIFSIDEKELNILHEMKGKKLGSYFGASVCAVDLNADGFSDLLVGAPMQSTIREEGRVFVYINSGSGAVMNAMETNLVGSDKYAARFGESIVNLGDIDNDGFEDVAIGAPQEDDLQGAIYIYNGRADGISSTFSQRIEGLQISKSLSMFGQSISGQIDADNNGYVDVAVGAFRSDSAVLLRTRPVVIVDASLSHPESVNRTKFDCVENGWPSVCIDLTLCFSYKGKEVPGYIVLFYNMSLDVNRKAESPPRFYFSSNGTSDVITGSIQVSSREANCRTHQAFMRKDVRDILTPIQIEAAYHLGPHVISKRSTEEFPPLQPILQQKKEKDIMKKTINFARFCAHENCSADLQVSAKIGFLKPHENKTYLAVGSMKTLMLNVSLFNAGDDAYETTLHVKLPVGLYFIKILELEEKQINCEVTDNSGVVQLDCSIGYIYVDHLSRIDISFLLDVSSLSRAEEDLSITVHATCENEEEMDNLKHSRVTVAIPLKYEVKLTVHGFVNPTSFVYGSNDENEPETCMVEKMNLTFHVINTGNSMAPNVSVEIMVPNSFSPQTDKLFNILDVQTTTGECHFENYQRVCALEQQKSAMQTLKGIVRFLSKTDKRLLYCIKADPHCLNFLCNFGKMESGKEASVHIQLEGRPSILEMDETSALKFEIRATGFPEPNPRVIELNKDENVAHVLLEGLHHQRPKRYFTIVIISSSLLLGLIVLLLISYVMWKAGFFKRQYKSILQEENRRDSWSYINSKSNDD

[3] = calorie-restriction mimetic ROS inhibitors, yeast – validation compound set, pilot screen (AID 2706;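 active = superoxide response below 65% of plate, a cut near 3 SD across the whole screen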;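 note: yeast exposed to compound for one week at 30 degrees C before staining; 100% = mean of all compound wells on the same plate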); settings: S. cerevisiae aging, superoxide DHE fluorescence; at 10 µM, stronger effect = lower value
[4] = molecular target: Beta-adrenergic receptor kinase 1 (Homo sapiens) (UniProt P25098); assay: GRK2 binders displacing RNA aptamer, biochemical, validation, human GRK2, bead flow cytometry (AID 488806;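 active = aptamer binding inhibition above 30%, about 3 SD of noise from non-fluorescent compounds; inactive = inhibition at or below 30%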); settings: bead-bound GRK2, FAM-aptamer displacement, at 10 µM, stronger effect = higher value
Chain of Beta-adrenergic receptor kinase 1 (Homo sapiens) (P25098 whole entry, looked up): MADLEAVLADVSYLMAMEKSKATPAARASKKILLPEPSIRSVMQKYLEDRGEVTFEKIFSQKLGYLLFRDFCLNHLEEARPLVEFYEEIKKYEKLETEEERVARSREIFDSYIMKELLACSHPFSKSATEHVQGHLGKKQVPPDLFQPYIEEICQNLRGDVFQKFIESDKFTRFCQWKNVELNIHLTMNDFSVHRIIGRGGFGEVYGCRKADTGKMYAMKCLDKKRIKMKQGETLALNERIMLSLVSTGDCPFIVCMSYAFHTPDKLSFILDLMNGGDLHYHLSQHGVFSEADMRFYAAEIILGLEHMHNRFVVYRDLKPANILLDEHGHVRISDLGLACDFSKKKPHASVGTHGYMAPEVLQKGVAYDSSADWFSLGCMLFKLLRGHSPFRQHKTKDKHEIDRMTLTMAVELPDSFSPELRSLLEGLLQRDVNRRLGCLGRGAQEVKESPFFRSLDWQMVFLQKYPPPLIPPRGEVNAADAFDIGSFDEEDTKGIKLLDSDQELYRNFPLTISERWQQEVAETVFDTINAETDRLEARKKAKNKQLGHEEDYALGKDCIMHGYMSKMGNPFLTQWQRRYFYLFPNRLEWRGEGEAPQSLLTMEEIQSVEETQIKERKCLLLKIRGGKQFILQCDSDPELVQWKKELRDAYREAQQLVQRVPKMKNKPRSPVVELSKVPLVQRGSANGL

[5] = molecular target: Beta-2 adrenergic receptor (Homo sapiens) (UniProt P07550); assay: agonist-induced loss of surface beta2AR – cell-based, FAP fluorogen, flow cytometry, validation set, pilot screen (AID 504459;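 active = percent response above 42, roughly 3 SD of non-fluorescent test compounds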;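 note: agonist-driven loss of surface beta2AR via internalization measured by FAP dye flow cytometry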); settings: Am2.2-beta2AR cells, at 10 µM, stronger effect = higher value
Chain of Beta-2 adrenergic receptor (Homo sapiens) (P07550 whole entry, looked up): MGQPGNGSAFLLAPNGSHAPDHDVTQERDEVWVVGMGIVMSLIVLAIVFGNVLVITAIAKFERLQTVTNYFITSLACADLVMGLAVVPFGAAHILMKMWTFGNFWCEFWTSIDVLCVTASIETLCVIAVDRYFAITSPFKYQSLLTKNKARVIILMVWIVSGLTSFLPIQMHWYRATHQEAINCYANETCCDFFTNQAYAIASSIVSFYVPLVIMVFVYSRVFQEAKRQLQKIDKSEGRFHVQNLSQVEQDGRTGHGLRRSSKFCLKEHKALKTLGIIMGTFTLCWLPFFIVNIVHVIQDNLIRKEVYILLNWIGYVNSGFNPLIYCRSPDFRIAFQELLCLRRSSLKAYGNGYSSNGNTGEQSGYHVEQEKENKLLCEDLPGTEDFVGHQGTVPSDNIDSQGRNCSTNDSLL

[6] = molecular target: AP-2 complex subunit beta (Homo sapiens) (UniProt P63010); assay: beta-arrestin/AP2 interaction blockers – biochemical, validation set, GST-AP2 beads, flow cytometry, pilot screen (AID 504541;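 active = inhibition above 54%, about 3 SD of non-fluorescent compounds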;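 note: AP2 carries R879A mutation and is captured from E. coli lysate; bead-bound FITC arrestin peptide fluorescence measuring arrestin peptide binding to AP2; 0% = DMSO wells and 100% = excess unlabeled arrestin peptide control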); settings: FITC arrestin peptide, at 10 µM, stronger effect = higher value, AP2 beta2 appendage fragment, R879A mutant
Chain of AP-2 complex subunit beta (Homo sapiens) (P63010 whole entry, looked up, the tested form may be a part, one chain of several): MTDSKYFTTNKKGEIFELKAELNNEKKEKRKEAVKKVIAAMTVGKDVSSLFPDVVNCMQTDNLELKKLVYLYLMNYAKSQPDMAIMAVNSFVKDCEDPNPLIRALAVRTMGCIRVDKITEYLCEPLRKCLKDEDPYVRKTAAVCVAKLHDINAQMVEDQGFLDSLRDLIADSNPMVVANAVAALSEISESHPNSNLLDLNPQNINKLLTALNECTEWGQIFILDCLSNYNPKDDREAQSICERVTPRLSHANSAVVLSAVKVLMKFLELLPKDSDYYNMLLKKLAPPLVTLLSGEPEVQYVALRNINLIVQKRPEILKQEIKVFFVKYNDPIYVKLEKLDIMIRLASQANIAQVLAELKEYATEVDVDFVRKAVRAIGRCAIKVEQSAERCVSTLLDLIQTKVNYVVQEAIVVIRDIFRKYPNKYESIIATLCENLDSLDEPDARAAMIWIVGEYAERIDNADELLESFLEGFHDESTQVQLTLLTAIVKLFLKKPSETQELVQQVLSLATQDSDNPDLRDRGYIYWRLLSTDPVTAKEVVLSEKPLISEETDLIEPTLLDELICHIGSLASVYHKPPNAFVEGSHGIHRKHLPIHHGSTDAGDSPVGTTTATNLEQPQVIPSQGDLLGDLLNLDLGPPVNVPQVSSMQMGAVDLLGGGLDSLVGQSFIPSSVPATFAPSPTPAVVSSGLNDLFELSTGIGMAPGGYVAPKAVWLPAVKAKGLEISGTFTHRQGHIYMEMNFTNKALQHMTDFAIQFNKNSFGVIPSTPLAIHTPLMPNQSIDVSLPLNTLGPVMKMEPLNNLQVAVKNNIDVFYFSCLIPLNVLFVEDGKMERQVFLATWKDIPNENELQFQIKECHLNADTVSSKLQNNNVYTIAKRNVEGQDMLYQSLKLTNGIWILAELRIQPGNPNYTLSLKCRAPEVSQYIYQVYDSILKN

[7] = cytosolic pH regulators acting via V-ATPase – S. cerevisiae, pHLuorin, HTS validation (AID 504600); settings: V-ATPase proton transport, at 10 µM, stronger effect = higher value;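 note: plate controls were DMSO for no effect and reference compound for full effect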
[8] = tested on: anti-desmoglein-3 scFv antibody binding to human DSG3; assay: blockers of pathogenic pemphigus antibody–desmoglein-3 binding – biochemical, validation compound set, bead-based, flow cytometry, pilot screen (AID 588368;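 active = binding below the plate cutoff, the plate median minus 3 SD, with a reading above zero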;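 note: signal is the median channel fluorescence of bead-bound GFP antibody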); settings: Protein G beads, DSG3-Fc, scFv-GFP binding, at 10 µM, stronger effect = lower value
[9] = Nile Red efflux blockade in pump-expressing yeast – validation compound set, multiplex, phenotypic, pilot screen (AID 588506;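 active = efflux inhibition above 0.42, the validation set average plus 4 SD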;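 note: Nile Red retained in cells so higher fluorescence means more efflux inhibition; 0 = negative control wells and 1 = enniatin B 25 µM full block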); settings: S. cerevisiae pump-expressing triplex, Nile Red efflux flow cytometry; at 10 µM; stronger effect = higher value; the pumps come from Candida albicans
[10] = molecular target: ATP-binding cassette sub-family B member 6 (Homo sapiens) (UniProt Q9NP58); assay: blockers of ABCB6-driven porphyrin uptake – K562-ABCB6 cells, flow cytometry, validation set, pilot screen (AID 588550;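 active = inhibition above the screen-wide mean plus 3 SD, about 51%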;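 note: 0% = DMSO wells and 100% = benzethonium chloride 70 µM positive control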); settings: K562-ABCB6 porphyrin accumulation, 1 h, at 10 µM, stronger effect = higher value
Chain of ATP-binding cassette sub-family B member 6 (Homo sapiens) (Q9NP58 whole entry, looked up): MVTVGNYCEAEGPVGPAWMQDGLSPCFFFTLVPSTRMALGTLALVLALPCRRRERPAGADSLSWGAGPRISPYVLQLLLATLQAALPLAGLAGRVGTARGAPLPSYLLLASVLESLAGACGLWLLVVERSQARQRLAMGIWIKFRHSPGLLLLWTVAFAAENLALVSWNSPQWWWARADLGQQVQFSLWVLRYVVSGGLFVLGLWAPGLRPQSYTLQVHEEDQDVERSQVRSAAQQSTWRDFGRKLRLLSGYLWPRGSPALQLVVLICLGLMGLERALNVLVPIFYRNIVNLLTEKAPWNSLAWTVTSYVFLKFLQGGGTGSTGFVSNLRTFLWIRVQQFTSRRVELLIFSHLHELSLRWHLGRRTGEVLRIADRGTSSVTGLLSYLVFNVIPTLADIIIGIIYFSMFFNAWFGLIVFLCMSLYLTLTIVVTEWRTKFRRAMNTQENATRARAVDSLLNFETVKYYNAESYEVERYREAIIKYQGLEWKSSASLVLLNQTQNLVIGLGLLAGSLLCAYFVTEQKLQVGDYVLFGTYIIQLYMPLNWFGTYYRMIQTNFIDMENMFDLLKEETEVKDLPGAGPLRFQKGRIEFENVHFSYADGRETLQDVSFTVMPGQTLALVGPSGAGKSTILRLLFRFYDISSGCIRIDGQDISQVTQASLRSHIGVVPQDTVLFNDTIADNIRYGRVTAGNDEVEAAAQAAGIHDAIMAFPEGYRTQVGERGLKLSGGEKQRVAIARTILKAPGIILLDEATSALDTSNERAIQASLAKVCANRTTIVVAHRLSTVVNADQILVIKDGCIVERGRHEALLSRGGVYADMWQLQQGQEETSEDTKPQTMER

[11] = AML differentiation inducers, ER-HoxA9 marrow cells – cell-based, GFP/MAC1 double positive, flow cytometry, validation set, primary screen (AID 588685;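 active = differentiation response of at least 50%, scaled between solvent and reference control, from cells with both markers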;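 note: compound exposure lasts four days before antibody staining and flow analysis; 0% = DMSO wells and 100% = 5 µM fulvestrant positive control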); settings: stronger effect = higher value, normalized: vehicle 0, fulvestrant 100

Compound | double positive events [1] | vesicle binding response [1] | inhibition [2] | superoxide response (% of plate) [3] | aptamer binding inhibition [4] | response [5] | inhibition [6] | response [7] | binding (% of control) [8] | efflux inhibition (fraction of control) [9] | inhibition [10] | differentiation response [11]
COc1ccc(CN(CCC(c2ccc(F)cc2)C2CCOC(C)(C)C2)C(=O)c2ccco2)cc1 (stereo not given) | 59.4% | 144% (inactive) | -8.62% (inactive) | 104% (inactive) | 5% (inactive) | 22.1% (inactive) | -11.3% (inactive) | 1.03% (inactive) | 101% (inactive) | 0.12 (inactive) | 3% (inactive) | -13.6% (inactive)
COc1ccc2c(c1OC)C(=O)NC(C)=C(C(=O)OC(C)(C)C)C2O (stereo not given) | 62.8% | 192% (inactive) | 5.03% (inactive) | 97.2% (inactive) | 4% (inactive) | 7.52% (inactive) | -5.16% (inactive) | 1.16% (inactive) | 103% (inactive) | 0.01 (inactive) | 7% (inactive) | 56.8% (active)
COc1ccc(C(=O)Nc2ccc(OC)c([N+](=O)[O-])c2)cc1Br | 59% | 113% (inactive) | 4.27% (inactive) | 92.1% (inactive) | -1% (inactive) | 8.89% (inactive) | 7.87% (inactive) | 4.22% (inactive) | 83.4% (inactive) | -0.175 (inactive) | 2% (inactive) | -10.4% (inactive)
O=C(/C=C/c1ccc2c(c1)OCO2)c1ccccn1 | 60.4% | 181% (inactive) | 4.84% (inactive) | 89.8% (inactive) | 1% (inactive) | -23.4% (inactive) | -13% (inactive) | -4.66% (inactive) | 102% (inactive) | 0 (inactive) | -8% (inactive) | -5.97% (inactive)
COc1cc2c3c(c1)C1(C(=O)N3C(C)(C)C=C2C)C(C#N)=C(N)Oc2cc(C)oc(=O)c21 (stereo not given) | 60.1% | 172% (inactive) | 2.3% (inactive) | 96.8% (inactive) | -1% (inactive) | -71.3% (inactive) | -6.4% (inactive) | -0.54% (inactive) | 110% (inactive) | 0.4 (inactive) | 5% (inactive) | 79.2% (active)
CCC12CN3CC(CC)(CN(C1)C31C(=O)N(C)c3ccc(C)cc31)C2=O (stereo not given) | 59.5% | 181% (inactive) | -2.82% (inactive) | 94.6% (inactive) | -3% (inactive) | -18.8% (inactive) | 0.32% (inactive) | 4.91% (inactive) | 102% (inactive) | 0 (inactive) | -1% (inactive) | -10.9% (inactive)
CC(C)CC(=O)OC1C(N2CCOCC2)c2c(ccc(/C=C/C(=O)N3CCOCC3)c2O)OC1(C)C (stereo not given) | 57.1% | 158% (inactive) | -3.16% (inactive) | 101% (inactive) | -1% (inactive) | 84.7% (active) | 35% (inactive) | -2.63% (inactive) | 108% (inactive) | 0.37 (inactive) | 5% (inactive) | 53.6% (active)
O=C1Nc2ccc3sc4ccccc4c3c2C1=O | 62% | 162% (inactive) | 9.63% (inactive) | 111% (inactive) | 1% (inactive) | 3.08% (inactive) | -0.66% (inactive) | -7.6% (inactive) | 102% (inactive) | -0.19 (inactive) | -15% (inactive) | -0.18% (inactive)
C[C@H](NC(=O)NCCc1ccccc1)C(=O)O | 58.1% | 252% (inactive) | 2.3% (inactive) | 104% (inactive) | 6% (inactive) | 0.08% (inactive) | -3.97% (inactive) | -4.57% (inactive) | 99.1% (inactive) | -0.13 (inactive) | 3% (inactive) | 4% (inactive)
O=C1c2ccccc2C(=O)C1c1ccccc1 | 67% | 512% (inactive) | 3.14% (inactive) | 95.2% (inactive) | 7% (inactive) | -32.5% (inactive) | -6.92% (inactive) | -0.31% (inactive) | 102% (inactive) | 0 (inactive) | 4% (inactive) | -5.97% (inactive)
Cn1c(=O)c2c(nc(SCCN3CCCCC3)n2C)n(C)c1=O | 61.5% | 176% (inactive) | -0.27% (inactive) | 85.5% (inactive) | -3% (inactive) | -25.4% (inactive) | -6.3% (inactive) | 1.6% (inactive) | 110% (inactive) | -0.13 (inactive) | -2% (inactive) | -11.9% (inactive)
O=P(c1ccccc1)(c1ccccc1)c1nc(-c2ccc(Cl)cc2)oc1N1CCOCC1 | 57.7% | 148% (inactive) | 4.27% (inactive) | 135% (inactive) | 2% (inactive) | -13.6% (inactive) | 7.65% (inactive) | 3.02% (inactive) | 105% (inactive) | 0.435 (active) | -3% (inactive) | -3.11% (inactive)
COc1ccc(C(=O)Nc2nc3ccccc3c(=O)[nH]2)cc1 | 65.5% | 352% (inactive) | 3.67% (inactive) | 84.4% (inactive) | 0% (inactive) | 37.4% (inactive) | 4.94% (inactive) | -8.54% (inactive) | 99.1% (inactive) | -0.03 (inactive) | 4% (inactive) | 0% (inactive)
CC(=O)C1=C(NC(=O)c2ccc(C(F)(F)F)cc2)C[C@@H]2[C@H]1C2(C)C | 60% | 129% (inactive) | -3.77% (inactive) | 99% (inactive) | 3% (inactive) | 0.35% (inactive) | 6.52% (inactive) | -6.14% (inactive) | 101% (inactive) | 0.28 (inactive) | -1% (inactive) | -17.7% (inactive)
Cc1cccc(N2C(=O)C3C(c4ccccc4)OC4(C(=O)c5ccccc5C4=O)C3C2=O)c1 (stereo not given) | 56.8% | 143% (inactive) | -5.89% (inactive) | 110% (inactive) | 3% (inactive) | 1.5% (inactive) | 6.34% (inactive) | -0.37% (inactive) | 104% (inactive) | 0.33 (inactive) | 5% (inactive) | -12% (inactive)
O=C(OCCN1CCCC1)C1(c2ccccc2)CCCC1 | 65.8% | 226% (inactive) | -4.52% (inactive) | 86.5% (inactive) | 1% (inactive) | 1.23% (inactive) | -5.26% (inactive) | 1.69% (inactive) | 97% (inactive) | -0.06 (inactive) | -8% (inactive) | -7.2% (inactive)
COc1ccc(NC(=S)NCCc2c[nH]c3ccccc23)cc1 | 69.3% | 445% (inactive) | -1.97% (inactive) | 111% (inactive) | 1% (inactive) | -13.3% (inactive) | -10.2% (inactive) | -1.54% (inactive) | 108% (inactive) | 0 (inactive) | 8% (inactive) | -6.96% (inactive)
Cn1cc(CN(CCO)Cc2cccs2)c(-c2cccc(Cl)c2)n1 | 55.3% | 159% (inactive) | -1.79% (inactive) | 92.3% (inactive) | 3% (inactive) | 32.8% (inactive) | -0.41% (inactive) | 1.36% (inactive) | 99.3% (inactive) | -0.06 (inactive) | 5% (inactive) | -8.8% (inactive)
CCOC(=O)/C=C1\NC(C)(C)Cc2cc(OC)c(OC)cc21 | 59.2% | 271% (inactive) | 5.03% (inactive) | 102% (inactive) | 4% (inactive) | 9.33% (inactive) | -4.08% (inactive) | -1.95% (inactive) | 101% (inactive) | 0.08 (inactive) | 7% (inactive) | 31.2% (inactive)
COc1ccc(N2C(=O)[C@@H]3Cc4ccccc4CN3C2=O)cc1 | 63.2% | 211% (inactive) | 14.6% (inactive) | 89.7% (inactive) | 5% (inactive) | 12.1% (inactive) | -2.78% (inactive) | -2.4% (inactive) | 107% (inactive) | 0.01 (inactive) | 7% (inactive) | 18.4% (inactive)
O=C(c1ccccc1F)c1cc2c(cc1[N+](=O)[O-])OCCO2 | 63% | 163% (inactive) | 15% (inactive) | 107% (inactive) | 3% (inactive) | 24.6% (inactive) | -6.21% (inactive) | 1.51% (inactive) | 105% (inactive) | -0.19 (inactive) | 7% (inactive) | -1.65% (inactive)
CCN(CC)CCNC(=O)c1cc(S(C)(=O)=O)ccc1OC | 58.8% | 219% (inactive) | -1.79% (inactive) | 88.3% (inactive) | 4% (inactive) | 4.46% (inactive) | -1.05% (inactive) | 4.62% (inactive) | 101% (inactive) | -0.28 (inactive) | 5% (inactive) | -5.6% (inactive)
COc1ccccc1C(CC(=O)Nc1ccccc1C)c1ccc(OC(C)C)cc1 (stereo not given) | 63.5% | 263% (inactive) | 9.95% (inactive) | 92.7% (inactive) | 4% (inactive) | -15% (inactive) | -4.43% (inactive) | -5.65% (inactive) | 105% (inactive) | 0.54 (active) | 0% (inactive) | -1.05% (inactive)
NS(=O)(=O)c1cc2c(cc1C(F)(F)F)NCNS2(=O)=O | 80.6% | 205% (inactive) | 10.8% (inactive) | 92.9% (inactive) | 5% (inactive) | -9.47% (inactive) | 1.9% (inactive) | 1.35% (inactive) | 101% (inactive) | -0.04 (inactive) | 11% (inactive) | -3.02% (inactive)
COc1cc2c(cc1O)CC[C@@H]1[C@@H]2CC[C@]2(C)[C@@H](O)CC[C@@H]12 | 58.8% | 139% (inactive) | 44.9% (inactive) | 112% (inactive) | -7% (inactive) | -10.9% (inactive) | -5.34% (inactive) | -4.33% (inactive) | 106% (inactive) | 0.04 (inactive) | -1% (inactive) | -9.91% (inactive)
